{
  "source": "PubChem BioAssay (EPA / NIEHS)",
  "note": "Several values for one entry are separate records, joined by “and”; a condition that tells them apart may be missing. Identical values can stand only once. More than one record can exist for a structure, and the calls need not agree. Activity calls are given as the source filed them. Rule for the calls: active = hit-call score of the fitted dose curve at least 0.9, where 1 is the maximum; inactive = score below 0.9.",
  "data": [
    {"read-out": "Caspase-3 (Homo sapiens) (UniProt P42574)", "assay": "LTEA_HepaRG_CASP3: Life Technologies and Expression Analysis (LTEA) Assay for cysteine-aspartic acid protease (CASP3) using HepaRG (AID 2283477)", "conditions": "mRNA level, 48 h; actives raise or lower the signal", "experimental": "LTEA_HepaRG is a cell based, multiplexed-readout assay that uses HepaRG, a human liver cell line, with measurements taken at 48 hours after chemical dosing on a 96-well plate.LTEA_HepaRG_CASP3 is one of 102 assay component(s) measured in the LTEA HepaRG cell culture assay. It is a marker of Cell proliferation, survival, death.Data from the assay component LTEA_HepaRG_CASP3 was analyzed into 1 endpoint. This assay endpoint, LTEA_HepaRG_CASP3, was analyzed with bidirectional fitting relative to DMSO as the negative control and baseline of activity. Using a type of inducible reporter, measures of mRNA induction for gain or loss-of-signal activity can be used to understand regulation of transcription factor activity. To generalize the intended target to other relatable targets, this assay endpoint is annotated to the protease intended target family, where the subfamily is cysteine protease.\nA total of 1060 chemcials from the ToxCast library were tested in eight-point concentration-response experiments. Cell culture and cytotoxicity assays were conducted at Thermo Fisher Scientific's Custom Services facility (Madison, WI). A single lot of human HepaRG cells (Thermo Fisher Scientific, Frederick, MD) was used for the cell culture experiments. 96-well format collagen type I coated plates of human HepaRG cells were prepared using established methods. Briefly, cryopreserved HepaRG cells were thawed, plated at a density of approximately 100,000 cells/well in HepaRG Thaw, Plate, and General Purpose media (HPRG770, Thermo Fisher Scientific), and incubated for 48 hours. 0.5% DMSO was selected as vehicle control to balance the requisite need of DMSO in HepaRG cultures to maintain differentiation (for example, baseline metabolism, proportions of hepatocytes vs. cholangiocytes), while enabling further hepatic receptor pathway activation (for example, PXR and CAR) in response to chemical exposure. 48 hours after plating, the culture medium was replaced with HepaRG Serum-Free Incudtion Media. Cells were exposed to each test chemical in duplicate and maintained in CO2 incubators for another 48 hours. Chemical plates were thawed to room temperature and 200x concentrations of treatment groups were prepared. 8-point conentration-reponse curves were made with the highest exposure at 100 uM, followed by half-log dilutions, all in 0.5% DMSO. Each test plate contained variouse controls, induction positive controls (1mM phenobarbital), cytotoxicity positive controls ([…] aflatoxin B1), vehicle controls (0.5% DMSO), and total lysis controls (0.5% DMSO). Cell morphology images were taken using an Essen IncuCyte FLR automated microscope, with six 96-well plates imaged in about 24 minutes. Images were captured and exported and JPEG files. Spent culture media was transfered to black-well plates for the LDH assay, and remaining media was sorted at -80 C for later use. Cells were treated with RLT buffer and frozen until shipped for gene expression analysis. Total RNA was isolated from the cell suspension in 75 uL of Buffer RLT (Qiagen, Germantown, MD 20874) by Quintiles/Expression Analysis (Durham, NC) using a custom isolation procedure. Total RNA from each plate well was transferred to a preamplification plate. Fluidigm's 96.96 Dynamic ArrayTM (Fluidigm, Amsterdam, the Netherlands) technology was used for gene expression analyses by quantitative reverse transcription polymerase chain reaction (qRT-PCR, performed by Quintiles/Expression Analysis, Durham, NC)89. Standard TaqManTM Assays (Applied Biosystems/ThermoFisher Scientific, Foster City, CA) were used to assess the expression of 93 genes selected based on their selectivity and sensitivity to important hepatic receptors known to be modulated by environmental chemicals; importance in human hepatocyte functionality; and hepatotoxicity. […]", "values": [
      {"smiles": "COC(=O)c1ccccc1C(=O)O", "outcome": "inactive"},
      {"smiles": "CC(=O)S[C@@H]1CC2=CC(=O)CC[C@]2(C)[C@H]2CC[C@@]3(C)[C@@H](CC[C@@]34CCC(=O)O4)[C@H]12", "AC50": "50 µM (active)"},
      {"smiles": "Oc1ccc(C(c2ccc(O)cc2)C(Cl)(Cl)Cl)cc1", "AC50": "86.2 µM (active)"},
      {"smiles": "CSC(=O)c1cccc2nnsc12", "outcome": "inactive"},
      {"smiles": "C#CCOC(=O)[C@@H](C)Oc1ccc(Oc2ncc(Cl)cc2F)cc1", "outcome": "inactive"},
      {"smiles": "O=C(O)c1ccccc1", "outcome": "inactive"},
      {"smiles": "CCCCOC(=O)C(C)Oc1ccc(Oc2ccc(C(F)(F)F)cn2)cc1", "note": "(stereo not given)", "outcome": "inactive"},
      {"smiles": "CCN(CC)C(=O)c1cccc(C)c1", "outcome": "inactive"},
      {"smiles": "CC(C)(C)[C@@H](O)[C@@H](Cc1ccc(Cl)cc1)n1cncn1", "outcome": "inactive"},
      {"smiles": "CCCCOCCOCCOCc1cc2c(cc1CCC)OCO2", "outcome": "inactive"},
      {"smiles": "O=C(Nc1ccc([N+](=O)[O-])cc1Cl)c1cc(Cl)ccc1O", "AC50": "1.89 µM (active)"},
      {"smiles": "CCOC(=O)COc1cc(-n2ncc(C(F)(F)F)c(C)c2=O)c(F)cc1Cl", "outcome": "inactive"},
      {"smiles": "CCOC(=O)NCCOc1ccc(Oc2ccccc2)cc1", "outcome": "inactive"},
      {"smiles": "COC(=O)CSc1cc(N=c2sc(=O)n3n2CCCC3)c(F)cc1Cl", "outcome": "inactive"},
      {"smiles": "C[C@]12CC[C@@H]3c4ccc(O)cc4C[C@@H](CCCCCCCCCS(=O)CCCC(F)(F)C(F)(F)F)[C@H]3[C@@H]1CC[C@@H]2O", "note": "(stereo not given in full)", "outcome": "inactive"},
      {"smiles": "COc1c(Cl)ccc(Cl)c1C(=O)O", "outcome": "inactive"},
      {"smiles": "COCCO", "outcome": "inactive"},
      {"smiles": "C[C@]12C[C@H](O)[C@H]3[C@@H](CCC4=CC(=O)CC[C@@]43C)[C@@H]1CC[C@@H]2C(=O)CO", "outcome": "inactive"},
      {"smiles": "OB(O)O", "outcome": "inactive"},
      {"smiles": "CCSC(=O)N(CC(C)C)CC(C)C", "outcome": "inactive"},
      {"smiles": "CN(C)C(=O)Nc1ccc(Cl)c(Cl)c1", "outcome": "inactive"},
      {"smiles": "CCC(C)OC(=O)N1CCCCC1CCO", "note": "(stereo not given)", "outcome": "inactive"},
      {"smiles": "S=C([S-])NCCNC(=S)[S-].[Mn+2]", "AC50": "0.594 µM (active)"},
      {"smiles": "O=C(O)C1(C(=O)Nc2ccc(Cl)cc2Cl)CC1", "AC50": "28.4 µM (active)"},
      {"smiles": "CC(C)(c1ccc(O)cc1)c1ccc(O)cc1", "outcome": "inactive"},
      {"smiles": "N[C@@H](Cc1cc(I)c(Oc2ccc(O)c(I)c2)c(I)c1)C(=O)O", "outcome": "inactive"},
      {"smiles": "S=C(S)NCCNC(=S)S.[Mn+2].[S-]C([S-])=NCCN=C([S-])[S-].[Zn+2]", "AC50": "501 nM (active) and 990 nM (active)", "outcome": "inactive"},
      {"smiles": "CC1(C)C(C=C(Cl)Cl)C1C(=O)OCc1cccc(Oc2ccccc2)c1", "note": "(stereo not given)", "outcome": "inactive"},
      {"smiles": "CC(=O)[C@H]1CC[C@H]2[C@@H]3CCC4=CC(=O)CC[C@]4(C)[C@H]3CC[C@]12C", "outcome": "inactive"},
      {"smiles": "CCCCOC(=O)[C@@H](C)Oc1ccc(Oc2ccc(C(F)(F)F)cn2)cc1", "outcome": "inactive"},
      {"smiles": "CCCN(CCC)C(=O)SCC", "outcome": "inactive"},
      {"smiles": "C#C[C@]1(O)CC[C@H]2[C@@H]3CCC4=CC(=O)CC[C@@H]4[C@H]3CC[C@@]21CC", "outcome": "inactive"},
      {"smiles": "O=C(c1ccccc1)C1CCCCC1", "outcome": "inactive"},
      {"smiles": "c1ccc2[nH]c(-c3cscn3)nc2c1", "outcome": "inactive"},
      {"smiles": "O=C(c1ccc(O)cc1O)c1ccc(O)cc1O", "outcome": "inactive"},
      {"smiles": "CCCCC(CC)COC(=O)c1ccccc1C(=O)O", "note": "(stereo not given)", "outcome": "inactive"},
      {"smiles": "CCNc1nc(N)nc(Cl)n1", "outcome": "inactive"},
      {"smiles": "CCCOC(=O)c1ccc(C(=O)OCCC)nc1", "outcome": "inactive"},
      {"smiles": "C=CCOC(Cn1ccnc1)c1ccc(Cl)cc1Cl", "note": "(stereo not given)", "outcome": "inactive"}
    ]}
  ]
}
